High-throughput results deposited in PubChem BioAssay by National Center for Advancing Translational Sciences (NCATS).
This is a sample that favours compounds with a hit; in the whole collection about 7.4% have one here.
NPC1 prom act = activates the NPC1 promoter | Huh7 NPC1 promoter luciferase reporter, 24 h | Potency, µM (doses to about 9.22 µM), actives largely listed as activators | 2.4% of 320,000 active | AID 485313; further: nearly all actives have a fitted effect of over 60% in size
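NPC1 promoter–luciferase Huh7 cells; 24 h compound; luminescence.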
FLuc counter = inhibits or activates purified firefly luciferase, miR-21 counter-screen; AID 588342; purified FLuc, Km substrates, luminescence inhibition; Potency, µM (highest dose often 57.5 µM), actives largely listed as inhibitors; 6.9% of 360,000 active; P08659; further: nearly all actives have a fitted effect of over 55% in size
Target sequence (P08659 whole entry, looked up): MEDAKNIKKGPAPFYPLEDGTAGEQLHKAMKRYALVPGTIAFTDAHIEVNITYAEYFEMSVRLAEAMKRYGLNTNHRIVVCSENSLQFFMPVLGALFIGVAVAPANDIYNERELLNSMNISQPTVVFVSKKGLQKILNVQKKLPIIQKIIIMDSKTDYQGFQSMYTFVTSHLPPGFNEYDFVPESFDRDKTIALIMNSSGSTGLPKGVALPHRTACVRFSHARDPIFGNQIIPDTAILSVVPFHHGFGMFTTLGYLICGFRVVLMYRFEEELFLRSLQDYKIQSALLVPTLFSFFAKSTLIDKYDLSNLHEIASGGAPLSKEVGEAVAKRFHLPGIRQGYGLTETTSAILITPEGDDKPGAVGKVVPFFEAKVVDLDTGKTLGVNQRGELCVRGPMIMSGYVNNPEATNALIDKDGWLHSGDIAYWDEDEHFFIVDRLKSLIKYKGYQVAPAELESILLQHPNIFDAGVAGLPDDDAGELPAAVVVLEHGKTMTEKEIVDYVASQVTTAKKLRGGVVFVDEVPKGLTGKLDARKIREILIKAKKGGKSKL
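Purified P. pyralis luciferase, 10 nM final, with Km-level 10 uM D-luciferin and 10 uM ATP in 50 mM Tris acetate pH 7.5, 10 mM Mg acetate, 0.01% Tween-20, 0.05% BSA; 6-point qHTS titration about 60 µM downward; luminescence read.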
SMN2 splice up = SMN2 splice variant enhancement; HEK293 SMN2-luciferase splicing reporter, luminescence, 30-36 h; Potency, µM (series often up to 46.1 µM), usual class: activators; 2.8% of 210,000 active; AID 1458; further: nearly all actives have a fitted effect of over 55% in size
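HEK293 cells carry an SMN2 […]–luciferase reporter in which exon 7 inclusion puts luciferase in frame. Cells were plated 10-12 h before compound addition, then incubated 30-36 h at 37C. ONE-Glo luminescence was read; sodium butyrate at 4.5 mM final served as control.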
Rab9 prom act = activators of Rab9 promoter. Huh7 Rab9 promoter-luciferase reporter, luminescence, 24 h. Potency, µM (top dose mostly 9.22 µM), most hits filed as activators. 2.8% of 320,000 active; further: nearly all actives have a fitted effect of over 60% in size
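Steps: seed 1500 Huh7 Rab9-luc cells per well, rest 2 h at 37 °C; add compound in DMSO; incubate 24 h; add luciferase reagent, 10 min ambient; read luminescence.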
ELG1 genotoxic = genotoxicity induction in ELG1-luciferase HEK293T cells. 1.3% of 330,000 active. Potency, µM (top dose mostly 46 µM), most hits filed as activators. HEK293T ELG1-luciferase reporter, luminescence, 16 h; further: nearly all actives have a fitted effect of over 60% in size
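HEK293T cells expressing luciferase-tagged ELG1 were exposed to compound or DMSO vehicle for 16 hr at 37 °C and 5% CO2. Luciferase activity was then measured with ONE-Glo after 30 min at room temperature.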
Luc counter = blocks Kinase-Glo luciferase, a counter-screen artifact. 0.28% of 200,000 active. Kinase-Glo luciferase, ATP luminescence, 8 min. Potency, µM (doses to about 38.3 µM), hits mostly inhibitors. Q27757; further: nearly all actives have a fitted effect of over 60% in size
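Recombinant Kinase-Glo luciferase, 10 uM ATP (linear range), luciferin; imidazole pH 7.2 / KCl / MgCl2 / Tween / BSA buffer; 8 min RT; luminescence.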
Numbers stand for hits; 0 = inactive; ? = inconclusive; - = not tested or not shown; ! = not active in a repeat; [ ] = dose if it differs, or a comment. The call rests on the fitted dose curve; in most records, active means well fitted curve in the direction sought with a large enough effect; inconclusive means small, poorly fitted or top-dose-only effect, or another doubt; inactive means no such curve, though single readings can be large; an effect the other way counts as inactive or inconclusive.

SMILES | NPC1 prom act | FLuc counter | SMN2 splice up | Rab9 prom act | ELG1 genotoxic | Luc counter
Cc1ccc(Cl)c(OCC(=O)Nc2cccnc2)c1 | ? | 15µM | - | 0 | ? | -
O=C(/C=C/c1cccs1)N1CCN(c2ccccc2)CC1 | 0 | ? | 0 | ? | 0 | 0
O=C(Cc1cccs1)Nc1nc2ccccc2s1 | ? | 15.1µM | 0 | 3.16µM | 0 | 0
c1ccc(CCNc2ncnc3ccccc23)cc1 | 0 | 12µM | - | 0 | 0 | 0
CN(C)c1ccc(/C=N\NC(=O)c2csnn2)cc1 | 0.891µM | 3.79µM | 15.8µM | 0.631µM | ? | ?
C[C@@H](C1=C(CCN(C)C)Cc2ccccc21)c1ccccn1 | - | - | - | - | - | 0
COC(=O)c1nc(NC(=S)NC(=O)c2cccs2)sc1C | ? | 11µM | - | ? | ? | -
O=C(c1cnccn1)N1CCC[C@@]2(CCN(C(c3ccccc3)c3ccccc3)C2)C1 | - | - | 0 | - | - | 0
O=C(Nc1cc(Cl)ccc1N1CCOCC1)c1cccnc1Cl | 0 | 0 | - | 0 | 0 | -
CC(=O)N1c2ccc(S(=O)(=O)N3CCCCCC3)cc2CC1C(=O)NCc1ccccc1F (centres undefined) | - | 0 | - | - | - | -
CC(c1ccco1)N(C(=O)COc1ccc(Cl)cc1Cl)c1ccccn1 (centres undefined) | 0 | 4.3µM | 0 | ? | 2.3µM | 0
N/C(=N\OC(=O)c1ccc(F)cc1)c1ccc(Br)cc1 | ? | 2.69µM | 0 | ? | ? | 0
Cc1cc(C)c2cc(C(=O)Nc3ccc4c(c3)OCO4)[nH]c2c1 | 0 | ? | - | 0 | 0 | -
NCCCC[C@H]1CNC(=O)C(=O)N1CCC12CC3CC(CC(C3)C1)C2 | 0 | 0 | - | 0 | 0 | -
Cc1ccc2c(=O)cc(C(=O)Nc3c(C(=O)Nc4cccc(Cl)c4)oc4ccccc34)oc2c1 | - | 0 | 0 | - | - | -
COc1ccc2sc(NC(=O)CC(C)C)nc2c1 | ? | 11µM | ? | 4.5µM | 18µM | 0
Cc1ccccc1C(=O)Nc1nnc(S(=O)(=O)N2CCCCCC2)s1 | 0 | 13.5µM! | - | 0 | 0 | -
Cn1c(CSc2nc3ccccc3s2)nc2ccccc21 | ? | 11µM | 16µM | ? | 13µM | 0
CC1(CC(=O)N/N=C/c2ccc(-c3ccc(Cl)cc3)o2)OCCO1 | 0 | 3.4µM | 0 | 0 | 0 | 0
Cc1ccc(C(=O)O)cc1NC(=S)NC(=O)c1ccc(COc2ccccc2)cc1 | 0 | 12µM | - | 0 | 0 | -
Cc1ccc(CCC(=O)Nc2ccccc2C(=O)O)o1 | ? | 17µM | - | ? | ? | -
O=C(Nc1ccc(Br)cc1)c1ccc(N2C(=O)C3CCCCC3C2=O)cc1 (centres undefined) | 0 | 0 | - | 0 | 0 | -
O=C(Nc1nc(-c2ccc3c(c2)OCO3)cs1)C1CC1 | ? | 12µM | 11µM | 3.5µM | 16µM | 0
C/C(=N\OC(=O)c1ccc(F)cc1)c1ccc(F)c(F)c1 | 0 | 1.69µM | - | ? | 0 | -
C/C(=N/Nc1ccccc1[N+](=O)[O-])c1ccc(C)c([N+](=O)[O-])c1 | 3.2µM | 0 | - | ? | 0 | -
SMILES | NPC1 prom act | FLuc counter | SMN2 splice up | Rab9 prom act | ELG1 genotoxic | Luc counter
Cc1ccc2c(CC(=O)Nc3c(C(=O)c4ccc(F)cc4)oc4ccccc34)coc2c1C | - | 0 | 0 | - | - | -
S=C(Nc1ccc(Cl)cc1)N1CCN(Cc2ccccc2)CC1 | 0 | 19µM | 0 | 0 | 0 | 0
O=C(Nc1cc(S(=O)(=O)N2CCOCC2)ccc1Cl)c1ccncc1 | - | - | - | - | 0 | -
Cc1nn(-c2ccc(Cl)nn2)c(=O)c2ccccc12 | 0 | 17µM | ? | ? | ? | 0
CCc1nnc(NC(=O)CCC(=O)N2CCN(c3cccc(Cl)c3)CC2)s1 | 0 | 0 | - | 0 | 0 | -
COc1ccc(-c2cc3nc(N)cc(=O)n3[nH]2)cc1 | - | 0 | 0 | - | - | -
CCN(C(=O)COC(=O)c1ccc2ccccc2n1)c1c(N)n(Cc2ccccc2)c(=O)[nH]c1=O | 0 | 0 | - | 0 | 0 | -
CC1=NN(c2ccccc2)C(=O)/C1=C/c1cn(C)c2ccccc12 | 0 | 6µM | - | 0 | 0 | -
CCC/C(=N\NC(=O)c1csc(C)c1C)c1cccs1 | ? | 4.78µM | 15.8µM | 3.16µM | 10.3µM | 0
O=C(/C=C/c1ccc2c(c1)OCO2)Nc1nc2ccc(F)cc2s1 | 1.8µM | ? | - | 1.4µM | ? | -
COc1cc(/C=C/C(=O)c2cccc([N+](=O)[O-])c2)cc(OC)c1OC | 0 | 0 | 0 | 0 | 0 | 0
Cc1noc(C)c1COc1ccc(C(=O)Nc2ccccc2)cc1 | 0 | 0 | 0 | 0 | 0 | 0
CCOC(=O)Cc1csc(NC(=O)COc2ccc3c(c2)CCC3)n1 | 0 | 12µM | - | 0 | 0 | -
NNC(=O)c1cc2c(s1)CCCCCC2 | 0 | ? | 0 | 0 | 0 | 0
COc1ccc(N2CCN(c3nc4ccc(C)cc4n4nnnc34)CC2)cc1 | - | 0 | - | - | - | -
Nc1ccccc1Nc1ccccc1 | 0 | 0 | 0 | 0[1.84 µM] | 0 | 0
CN(C)c1ccc(C=NCC2COc3ccccc3O2)cc1 (centres undefined) | 0 | 12µM | - | 0 | 0 | 0
CC(C)Oc1cccc(-c2cc(C(=O)N3CCN(c4ncccn4)CC3)c3ccccc3n2)c1 | 0 | 1.3µM | 0 | 0 | 0 | 0
CCCCc1nnc(NC(=O)C2CCCO2)s1 (centres undefined) | 0 | 0[2.3 µM] | 35.5µM | 0 | 0 | 0
CCOC(=O)c1sc(NC(=S)NC(=O)C2CC2)cc1C | 0 | 0 | - | 0 | ? | -
NC(Cc1cc(I)c(Oc2cc(I)c(O)c(I)c2)c(I)c1)C(=O)O (centres undefined) | - | - | 0 | - | - | 0
Cc1ccc(C2CCN(C(=O)Nc3ccc(Cl)c(Cl)c3)C2)cc1 (centres undefined) | - | 4.78µM | - | - | - | -
O=C(O)c1cc(-c2ccccc2)n[nH]1 | 0 | 0 | 0 | 0 | 0 | 0
CC(=O)Nc1ccc(C(=O)NNC(=O)c2ccc(Cl)cc2)cc1 | 0 | 0 | - | 0 | 0 | -
CCc1ccc(NC(=O)c2cc(CC(C)C)on2)cc1 | 0 | 2.7µM | 0 | ? | 16µM | 0
SMILES | NPC1 prom act | FLuc counter | SMN2 splice up | Rab9 prom act | ELG1 genotoxic | Luc counter
Clc1ccc(CSc2ccc(-c3ccccn3)nn2)cc1 | ? | ? | 0 | ? | 23µM | 0
CCc1ccc(NC(=O)[C@H](C)NC(=O)C2CCN(C(=O)[C@@H](NC(=O)OC(C)(C)C)C(C)C)CC2)cc1 | 0 | 21µM | - | 0 | 0 | -
O=C(OC(c1ccccc1)c1nccc2ccccc12)c1cccc([N+](=O)[O-])c1 (centres undefined) | 0 | ? | 0 | 0 | ? | 0
Cc1ccc(-c2nc3cccnc3s2)cc1NC(=O)C(C)C | - | 11µM | - | - | - | -
Cc1c(Cl)cccc1Nc1nc(N)nc(CSCCO)n1 | 0 | 0 | 0 | 0 | 0 | 0
Cc1c(Cl)cccc1NC(=O)c1cccc(NC(=O)CCC(=O)O)c1 | 0 | 0 | 0 | 0 | 0 | 0
Cc1ccnc(NC(=O)Nc2ccc(Br)cc2Cl)c1 | 1µM | 0.477µM | 2.24µM | 0.631µM | ? | 0
Cc1occc1C(=O)Nc1cccc(C(=O)NCc2ccccc2)c1 | 0 | 0 | 0 | 0 | 0 | 0
COc1ccc(NC(=O)c2cc(-c3ccccc3)on2)cc1OC | 0 | 0 | - | 0 | 0 | -
